In PubChem BioAssay (Tox21):
Values joined by “and” are separate entries in the source; they are usually repeats but may differ in a detail not shown here. Identical values can stand only once. Records with an inconclusive call do not appear. Where a call stands in place of a potency, no number is given. A number with no mark means an inactive call. Active and inactive are the calls of the source. Unless noted, calls come from the whole dose curve; as a rule, active = well fitted curve in the direction sought with a large enough effect in the repeat runs; inconclusive = weak or mixed curves; inactive = no such curve, though single readings can be large; an effect the other way counts as inactive or inconclusive.

What was measured:
[1] = qHTS assay to identify small molecule antagonists of the thyroid receptor (TR) signaling pathway - cell viability counter screen (AID 743064); note: nearly all actives have a fitted effect of over 50% in size
Summary of the method: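 Same-well viability check: GH3.TRE-Luc cells stimulated with 1 nM T3 alongside test compound for 23.5 h, followed by CellTiter-Fluor fluorescence.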

[2] = qHTS assay to identify small molecule antagonists of the thyroid receptor (TR) signaling pathway (AID 743065); note: series mostly up to about 70 µM; nearly all actives have a fitted effect of over 55% in size
Summary of the method: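 Antagonism measured as loss of luciferase signal in GH3 cells stably carrying a TRE-luciferase reporter, co-treated with compound and T3 (1 nM final) for 23.5 h at 37 C. Viability was read in the same well by CellTiter-Fluor.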

[3] = test system: thyroid hormone receptor (rat, GH3 cells); assay: qHTS assay to identify small molecule agonists of the thyroid receptor (TR) signaling pathway (AID 743066; calls by dose curve)
[4] = biological target: Estrogen receptor (Homo sapiens) (UniProt P03372); assay: qHTS assay to identify small molecule antagonists of the estrogen receptor alpha (ER-alpha) signaling pathway (AID 743069; active = well fitted curve in the direction sought with a large enough effect in the signal ratio in the repeat runs, not every such curve was filed as active; the % refers to the signal ratio)
Summary of the method: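 ER-alpha-UAS-bla GripTite HEK293 line; 2% charcoal-stripped FBS overnight; plated, 4 hr 37C/5% CO2; cpd in DMSO + 17beta-estradiol, 18 hr 37C; LiveBLAzer B/G FRET substrate 2 hr RT; fluorescence intensity.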

[5] = qHTS assay to identify small molecule antagonists of the estrogen receptor alpha (ER-alpha) signaling pathway - cell viability counter screen (AID 743074; calls by dose curve;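 note: HEK293 cells carrying ER-alpha-UAS-bla reporter stimulated with 17beta-estradiol; nearly all actives have a fitted effect of over 45% in size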)
[6] = biological target: Estrogen receptor (Homo sapiens) (UniProt P03372); assay: qHTS assay to identify small molecule agonists of the estrogen receptor alpha (ER-alpha) signaling pathway (AID 743075; calls by dose curve;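 note: HEK293 GripTite cells with ER-alpha and UAS-driven beta-lactamase reporter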)
[7] = biological target: Estrogen receptor (Homo sapiens) (UniProt P03372); assay: qHTS assay to identify small molecule agonists of the estrogen receptor alpha (ER-alpha) signaling pathway using the BG1 cell line (AID 743079); note: nearly all actives have a fitted effect of over 20% in size; note: potency is the fitted concentration of half-maximal effect
[8] = qHTS assay to identify small molecule antagonists of the estrogen receptor alpha (ER-alpha) signaling pathway using the BG1 cell line (AID 743080; calls by dose curve;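 note: BG1 cells stimulated with 17beta-estradiol alongside compound; series mostly up to about 70 µM; nearly all actives have a fitted effect of over 25% in size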)
Summary of the method: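 Seeding, 24 h rest, compound transfer from DMSO, 17beta-estradiol addition, 21.5 h incubation, CellTiter-Fluor (30 min, 37 C), then ONE-Glo (30 min, room temperature): this sequence was run on BG1-Luc-4E2 reporter cells.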

[9] = qHTS assay to identify small molecule antagonists of the estrogen receptor alpha (ER-alpha) signaling pathway using the BG1 cell line - cell viability counter screen (AID 743081);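 note: compound given together with 17beta-estradiol as the ER stimulus; series mostly up to about 70 µM; nearly all actives have a fitted effect of over 45% in size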
Aromatase (Homo sapiens) = Aromatase (Homo sapiens) (UniProt P11511); assay: qHTS assay to identify aromatase inhibitors (AID 743083); note: series mostly up to about 70 µM; nearly all actives have a fitted effect of over 55% in size
[10] = qHTS assay to identify aromatase inhibitors - cell viability counter screen (AID 743084);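 note: cells stimulated with testosterone during compound exposure; nearly all actives have a fitted effect of over 55% in size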
[11] = qHTS assay to identify small molecule that activate the aryl hydrocarbon receptor (AhR) signaling pathway - cell viability counter screen (AID 743086);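 note: HepG2 liver cells carrying the AhR DRE luciferase reporter; series mostly up to about 70 µM; nearly all actives have a fitted effect of over 45% in size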
Summary of the method: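 Cytotoxicity counter screen: CellTiter-Fluor signal (30 min, 37 C) in 4000 HepG2 cells/well carrying the DRE-luciferase reporter, following 24 h compound exposure at 37 C.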

[12] = biological target: Peroxisome proliferator-activated receptor gamma (Homo sapiens) (UniProt P37231); assay: qHTS assay to identify small molecule agonists of the peroxisome proliferator-activated receptor gamma (PPARg) signaling pathway (AID 743094; active = well fitted activation curve with a large enough effect in the signal ratio in the repeat runs, not every such curve was filed as active; the % refers to the signal ratio)
Summary of the method: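 Beta-lactamase FRET fluorescence was the read-out after a 1 h room-temperature substrate step, following 17 h compound treatment at 37C of HEK293H cells expressing a UAS-driven bla reporter responsive to PPARg.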

[13] = qHTS assay to identify small molecule antagonists of the peroxisome proliferator-activated receptor gamma (PPARg) signaling pathway - cell viability counter screen (AID 743194); note: nearly all actives have a fitted effect of over 55% in size
Summary of the method: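 Viability was measured as CellTiter-Glo luminescence in GeneBLAzer PPARg UAS-bla HEK293H cells. These cells had been exposed 17 h at 37 C to compounds together with rosiglitazone at 50 nM final, with the beta-lactamase readout taken in the same wells.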

[14] = qHTS assay for small molecule agonists of the antioxidant response element (ARE) signaling pathway - cell viability counter screen (AID 743203; calls by dose curve; note: nearly all actives have a fitted effect of over 55% in size)
Summary of the method: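 HepG2 cells carrying ARE-driven beta-lactamase; 2,000 cells/well; 5 hrs plating; compound pinned from DMSO; 16 hrs 37C/5% CO2; CellTiter-Glo added; 30 min RT; luminescence.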

[15] = qHTS assay for small molecule activators of the heat shock response signaling pathway - cell viability counter screen (AID 743209); note: nearly all actives have a fitted effect of over 50% in size
Summary of the method: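 Luminescence from CellTiter-Glo, added after the beta-lactamase FRET read, gave the viability signal. Cells were HSE-bla HeLa treated with DMSO-dissolved compounds for 5 h at 37 C following overnight plating.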

[16] = qHTS assay for small molecule activators of the heat shock response signaling pathway (AID 743210; active = well fitted activation curve with a large enough effect in the signal ratio in the repeat runs, with a control signal flat, not every such curve was filed as active; the % refers to the signal ratio;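 note: HeLa cells with beta-lactamase reporter driven by heat shock elements; series mostly up to about 63 µM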)
Summary of the method: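 HeLa HSE-bla cells, overnight plating; cpd in DMSO 5 h, 37 C; LiveBLAzer B/G FRET substrate 2.5 h RT; fluorescence intensity read.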

[17] = biological target: Aryl hydrocarbon receptor (Homo sapiens) (UniProt P35869); assay: qHTS assay to identify small molecule that activate the aryl hydrocarbon receptor (AhR) signaling pathway (AID 743085); note: nearly all actives have a fitted effect of over 15% in size; note: potency is the fitted concentration of half-maximal effect;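 for activation: HG2L7.5c1 human HepG2 liver cells with stably integrated DRE-driven firefly reporter; series mostly up to about 70 µM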
Summary of the method: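 Reporter assay in engineered HepG2 line HG2L7.5c1, whose plasmid carries twenty dioxin responsive elements upstream of firefly luciferase. Treatment lasted 24 h at 37C; ONE-Glo luminescence gauged induction.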

[18] = qHTS assay for small molecule agonists of the antioxidant response element (ARE) signaling pathway (AID 743202; active = well fitted activation curve with a large enough effect in the signal ratio in the repeat runs, not every such curve was filed as active; the % refers to the signal ratio; note: potency is the fitted concentration of half-maximal effect)
Summary of the method: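 Quantitative high-throughput format in HepG2 cells bearing an integrated ARE-beta-lactamase reporter. Compound exposure lasted 16 h at 37 C, and fluorescence was read 2 h after adding LiveBLAzer B/G substrate at room temperature.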

[19] = biological target: Peroxisome proliferator-activated receptor gamma (Homo sapiens) (UniProt P37231); assay: qHTS assay to identify small molecule antagonists of the peroxisome proliferator-activated receptor gamma (PPARg) signaling pathway (AID 743191; calls by dose curve; note: series mostly up to about 63 µM; nearly all actives have a fitted effect of over 30% in size)
Summary of the method: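 Beta-lactamase reporter under UAS control in HEK293H PPARg-bla cells; compound treatment 17 h at 37C. Read-out: fluorescence intensity after 1 h room-temperature incubation with LiveBLAzer B/G FRET substrate.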

Chain of Aryl hydrocarbon receptor (Homo sapiens) (P35869 whole entry, looked up): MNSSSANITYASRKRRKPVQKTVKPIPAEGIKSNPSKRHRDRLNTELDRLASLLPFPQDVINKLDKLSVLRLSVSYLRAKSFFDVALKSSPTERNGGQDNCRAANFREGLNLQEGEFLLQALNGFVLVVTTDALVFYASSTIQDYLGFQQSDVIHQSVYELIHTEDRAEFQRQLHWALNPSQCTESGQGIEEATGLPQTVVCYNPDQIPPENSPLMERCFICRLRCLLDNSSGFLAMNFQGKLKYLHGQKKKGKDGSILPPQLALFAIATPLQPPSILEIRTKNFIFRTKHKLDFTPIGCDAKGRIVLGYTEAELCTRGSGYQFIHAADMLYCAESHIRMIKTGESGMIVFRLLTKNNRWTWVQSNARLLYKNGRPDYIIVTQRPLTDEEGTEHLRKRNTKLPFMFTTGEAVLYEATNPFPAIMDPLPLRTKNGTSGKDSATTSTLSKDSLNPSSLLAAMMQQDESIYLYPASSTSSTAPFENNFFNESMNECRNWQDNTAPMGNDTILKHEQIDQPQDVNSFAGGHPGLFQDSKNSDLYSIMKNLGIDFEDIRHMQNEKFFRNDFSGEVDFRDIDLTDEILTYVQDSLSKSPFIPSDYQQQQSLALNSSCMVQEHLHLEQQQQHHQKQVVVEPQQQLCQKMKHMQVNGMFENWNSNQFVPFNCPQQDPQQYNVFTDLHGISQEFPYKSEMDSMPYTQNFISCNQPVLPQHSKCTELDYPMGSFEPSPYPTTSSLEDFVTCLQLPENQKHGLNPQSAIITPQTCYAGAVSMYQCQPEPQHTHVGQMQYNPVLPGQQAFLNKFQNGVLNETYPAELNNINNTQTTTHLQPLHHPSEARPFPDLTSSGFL
Chain of Aromatase (Homo sapiens) (P11511 whole entry, looked up): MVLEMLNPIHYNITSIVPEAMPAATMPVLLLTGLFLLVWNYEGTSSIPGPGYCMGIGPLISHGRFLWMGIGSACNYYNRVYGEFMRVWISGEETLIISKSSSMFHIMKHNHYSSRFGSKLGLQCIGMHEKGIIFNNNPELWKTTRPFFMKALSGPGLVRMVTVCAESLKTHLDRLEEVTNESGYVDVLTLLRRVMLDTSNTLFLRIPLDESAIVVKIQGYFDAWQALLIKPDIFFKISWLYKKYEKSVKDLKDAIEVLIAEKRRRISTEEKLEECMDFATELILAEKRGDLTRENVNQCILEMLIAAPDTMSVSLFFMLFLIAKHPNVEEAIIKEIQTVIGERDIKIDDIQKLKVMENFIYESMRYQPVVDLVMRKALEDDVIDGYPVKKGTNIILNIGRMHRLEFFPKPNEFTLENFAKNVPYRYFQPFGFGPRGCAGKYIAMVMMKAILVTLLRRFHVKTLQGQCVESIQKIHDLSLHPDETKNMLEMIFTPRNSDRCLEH
Chain of Estrogen receptor (Homo sapiens) (P03372 whole entry, looked up): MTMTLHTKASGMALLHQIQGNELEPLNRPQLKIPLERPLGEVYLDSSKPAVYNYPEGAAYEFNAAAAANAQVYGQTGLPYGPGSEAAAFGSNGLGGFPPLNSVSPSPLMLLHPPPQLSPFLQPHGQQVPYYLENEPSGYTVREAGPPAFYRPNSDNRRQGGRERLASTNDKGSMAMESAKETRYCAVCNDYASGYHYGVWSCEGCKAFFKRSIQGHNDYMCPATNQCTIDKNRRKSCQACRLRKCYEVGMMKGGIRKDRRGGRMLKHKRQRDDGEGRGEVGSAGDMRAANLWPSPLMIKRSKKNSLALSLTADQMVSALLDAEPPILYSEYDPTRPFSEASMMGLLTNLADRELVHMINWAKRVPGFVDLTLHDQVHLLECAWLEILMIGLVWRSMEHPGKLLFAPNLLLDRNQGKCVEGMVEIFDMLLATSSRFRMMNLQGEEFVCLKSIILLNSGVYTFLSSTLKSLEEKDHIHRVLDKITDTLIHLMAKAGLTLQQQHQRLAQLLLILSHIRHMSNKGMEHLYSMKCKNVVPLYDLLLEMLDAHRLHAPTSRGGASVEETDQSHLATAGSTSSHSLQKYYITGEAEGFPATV
Chain of Peroxisome proliferator-activated receptor gamma (Homo sapiens) (P37231 whole entry, looked up): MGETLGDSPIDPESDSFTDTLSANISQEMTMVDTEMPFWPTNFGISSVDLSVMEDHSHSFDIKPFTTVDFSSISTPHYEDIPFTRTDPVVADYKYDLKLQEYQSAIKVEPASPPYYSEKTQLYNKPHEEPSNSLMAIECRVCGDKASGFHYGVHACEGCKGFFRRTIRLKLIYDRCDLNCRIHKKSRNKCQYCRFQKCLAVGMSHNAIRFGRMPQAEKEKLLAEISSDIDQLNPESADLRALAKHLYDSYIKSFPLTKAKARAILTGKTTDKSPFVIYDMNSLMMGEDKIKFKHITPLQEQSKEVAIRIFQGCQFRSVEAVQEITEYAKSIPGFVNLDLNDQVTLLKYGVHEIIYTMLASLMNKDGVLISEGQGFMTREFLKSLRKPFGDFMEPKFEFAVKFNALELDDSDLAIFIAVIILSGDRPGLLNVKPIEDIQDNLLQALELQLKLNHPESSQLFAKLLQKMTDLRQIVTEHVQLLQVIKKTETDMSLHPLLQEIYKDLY

Row | Structure (SMILES) | Potency [1] | Potency [2] | Potency [3] | Potency [4] | outcome [5] | Potency [6] | Potency [7] | Potency [8] | outcome [9] | Potency (Aromatase (Homo sapiens)) | Potency [10] | Potency [11] | outcome [12] | Potency [13] | outcome [14] | outcome [15] | outcome [16] | Potency [17] | Potency [18] | outcome [19]
1 | Cc1ccc(Nc2ccc(O)c3c2C(=O)c2ccccc2C3=O)cc1 | inactive | inactive | inactive | inactive | inactive | inactive | inactive | inactive | inactive | inactive | inactive | inactive | inactive | inactive | inactive | inactive | inactive |  |  | 
2 | [O-][N+](=Nc1ccccc1)c1ccccc1 | inactive | inactive | inactive | inactive | inactive | inactive | 15 µM (active) and 54.5 µM (active) |  | inactive | inactive | inactive | inactive | inactive | inactive | inactive | inactive | inactive | 30.6 µM (active) | 6.86 µM (active) | 
3 | CCCCCOC(=O)Nc1nc(=O)n([C@@H]2O[C@H](C)[C@@H](O)[C@H]2O)cc1F | inactive | inactive | inactive | inactive | inactive | inactive | inactive | inactive | inactive | inactive | inactive |  | inactive | inactive |  | inactive | inactive | inactive | inactive | inactive
4 | CCCCCCCCCCCCCCCCCC(=O)OCCCCCCCCCCCCCC(C)C | inactive | inactive | inactive | inactive | inactive | inactive | 56.4 µM (active) | inactive | inactive | inactive | inactive | inactive | inactive |  | inactive | inactive | inactive | inactive | inactive | 
5 | O=[N+]([O-])c1ccc(Oc2ccc([N+](=O)[O-])cc2)cc1 | inactive | inactive | inactive | inactive | inactive | inactive | inactive | inactive | inactive | inactive | inactive | inactive | inactive |  | inactive | inactive | inactive | inactive | inactive | 
6 | Fc1ccccc1-c1ccccc1 | inactive | inactive | inactive | inactive | inactive | inactive | inactive | inactive | inactive | inactive | inactive |  | inactive | inactive | inactive | inactive | inactive | inactive |  | 
7 | CCCCc1ccc2cccc(S(=O)(=O)O)c2c1 | inactive | inactive | inactive | inactive | inactive | inactive | inactive | inactive | inactive | inactive | inactive |  | inactive | inactive |  | inactive | inactive | inactive | inactive | inactive
8 | CCO[Si](C)(OCC)OCC | inactive | inactive | inactive | inactive | inactive | inactive | inactive | inactive | inactive | inactive | inactive | inactive |  | inactive | inactive | inactive | inactive | inactive | inactive | 
9 | CCN(CC)S(=O)(=O)c1ccc(C(=O)O)cc1 | inactive | inactive | inactive | inactive | inactive | inactive | inactive | inactive | inactive | inactive | inactive |  | inactive | inactive | inactive | inactive | inactive | inactive | inactive | 
10 | C[N+](C)(C)CC[N+]1(C)Cc2c(Cl)c(Cl)c(Cl)c(Cl)c2C1 | inactive | inactive | inactive | inactive | inactive | inactive | inactive | inactive | inactive | inactive | inactive | inactive | inactive |  | inactive | inactive | inactive | inactive |  | 
11 | O=C1C(CCS(=O)c2ccccc2)C(=O)N(c2ccccc2)N1c1ccccc1 (configuration not stated) | inactive | inactive | inactive | inactive | inactive | inactive | inactive | inactive | inactive | inactive | inactive |  | inactive | inactive | inactive | inactive | inactive | inactive | inactive | 
12 | CC(C)=CCC/C(C)=C/C(=O)O | inactive | inactive | inactive | inactive | inactive | inactive | inactive | inactive | inactive | inactive | inactive |  |  | inactive | inactive | inactive | inactive | inactive | inactive | 
13 | CCCCCC[C@@H](CCC)C(=O)O | inactive | inactive | inactive | inactive | inactive | inactive | inactive | inactive |  | inactive | inactive | inactive | inactive | inactive | inactive | inactive | inactive | inactive | inactive | 
14 | C=CCOCC(O)CS(=O)(=O)O (configuration not stated) | inactive | inactive | inactive | inactive | inactive | inactive | inactive | inactive | inactive | inactive | inactive |  | inactive |  |  | inactive | inactive |  | inactive | 
15 | CCCCCCOC(=O)c1ccccc1O | inactive | inactive | inactive | inactive | inactive | inactive |  | inactive | inactive | inactive | inactive | inactive | inactive | inactive | inactive | inactive | inactive | inactive | inactive | 
16 | C[C@H](O)C(=O)Nc1c(I)c(C(=O)NC(CO)CO)c(I)c(C(=O)NC(CO)CO)c1I | inactive | inactive | inactive | inactive | inactive | inactive | inactive |  | inactive | inactive | inactive | inactive | inactive | inactive | inactive | inactive | inactive | inactive | inactive | inactive
